# Screening data: PubChem, The Scripps Research Institute Molecular Screening Center
# Hits are enriched below; roughly 1.3% of the tested compounds scored in any of these assays.
# GALR2 ag – activates the human galanin receptor 2 | GALR2-expressing cells, agonist activation read-out | activation, % (no concentration beside the values) | actives 0.48% (n = 140,000) | AID 803; in the data active means activation above about 5%, passing the limit was not always enough;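 further: 0% = vehicle buffer wells and 100% = reference agonist at full effect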
# Target sequence (O43603 whole entry, looked up): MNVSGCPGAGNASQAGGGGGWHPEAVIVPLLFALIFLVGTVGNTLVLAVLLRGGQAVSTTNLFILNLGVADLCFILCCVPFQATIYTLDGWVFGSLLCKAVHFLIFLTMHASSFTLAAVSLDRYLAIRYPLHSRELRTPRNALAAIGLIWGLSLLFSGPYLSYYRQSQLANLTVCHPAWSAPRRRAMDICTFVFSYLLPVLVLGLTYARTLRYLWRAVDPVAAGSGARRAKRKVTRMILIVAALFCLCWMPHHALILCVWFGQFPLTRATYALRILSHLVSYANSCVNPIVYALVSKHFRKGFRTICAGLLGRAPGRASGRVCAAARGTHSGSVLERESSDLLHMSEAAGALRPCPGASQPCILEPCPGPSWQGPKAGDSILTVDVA
# S1P4 agonist – human S1P4 receptor agonism | actives 0.35% (n = 220,000) | AID 1509 | activation, % at 4.98 µM | S1P4-expressing cell line, agonist reporter assay | O95977; in the data active means activation above about 11%;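 further: 0% = DMSO vehicle and 100% = reference agonist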
# GALR2 antag – GALR2 (human) receptor antagonism; O43603; GALR2-expressing cells, antagonist mode; inhibition, % at 4 µM; actives 0.39% (n = 140,000); AID 828; in the data active means inhibition above about 27%;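 further: cells stimulated with galanin 1-16 at roughly its EC80; 0% = agonist challenge control and 100% = basal control without agonist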
# S1P4 antagonist – blocks the human S1P4 receptor | O95977 | S1P4-expressing cells, antagonist mode, reporter read-out | inhibition, % at 4.98 µM | actives 0.26% (n = 220,000) | AID 1510; in the data active means inhibition above about 29%;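 further: 0% = wells stimulated with agonist and 100% = vehicle wells without agonist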
# S1P3 antag – blocks the human S1P3 receptor; Q99500; inhibition, % at 4.98 µM; CHO S1P3 NFAT-BLA reporter, FRET fluorescence, antagonist mode; actives 0.27% (n = 170,000);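 active means inhibition above the plate cutoff, the mean inhibition of test wells on that plate plus 3 SD, cut at about 28% in these data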;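 further: cells challenged with S1P at its EC80 of 0.8 µM; blue over green emission ratio from cleaved BLA substrate after 4 h stimulation; 0% = S1P-stimulated wells and 100% = unstimulated DMSO-only wells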
# * hit, by the source's call; nt = no result shown.
SMILES,GALR2 ag,S1P4 agonist,GALR2 antag,S1P4 antagonist,S1P3 antag
O=C(NC(=S)N1CCCCC1CO)C12CC3CC(CC(C3)C1)C2 (stereo not drawn),nt,-1,nt,-5,-10
Nc1nnc(N)c2ccccc12,nt,3,nt,-14,-8
Cc1cc(C)c2nc(-c3ccccn3)cc(C(=O)Nc3cc(C)on3)c2c1,-1,2,2,-1,54*
CCOc1ccc(NC(=O)CCN2CCN(S(=O)(=O)c3ccc(Cl)cc3)CC2)cc1,269*,-1,-10,-8,nt
Cc1ccc2nc(NC(=O)C3CCCN3C(=O)OC(C)(C)C)sc2c1 (stereo not drawn),nt,-1,nt,19,-12
COc1ccccc1-c1cc(C(F)(F)F)nc(S(=O)(=O)CCCC(=O)Nc2cccnc2Cl)n1,nt,-1,nt,50*,-5
CCCn1c(OC)nc2c1c(=O)n(C)c(=O)n2C,-3,-1,7,3,9
C=CCN(CC=C)c1cnn(-c2nc3ccccc3[nH]2)c(=O)c1Cl,-3,0,11,9,nt
FC(F)(F)c1cnc(Sc2nc3nccc(-c4ccc(Cl)cc4)n3n2)c(Cl)c1,-1,0,-2,-6,nt
O=C(NCc1ccc2c(c1)OCO2)c1nnc(Cc2ccc(F)cc2)o1,-2,1,1,5,106*
Cc1ccc2sc(-c3ccc(NC(=O)/C=C\C(=O)O)cc3)nc2c1,nt,1,nt,18,-5
Cc1nn(-c2ccccc2)c(N2CCCC2)c1/C=C1\N=C(c2ccc(OC(C)C)cc2)OC1=O,-1,-1,-12,11,6
COc1cc(/C=C/C(=O)NC(C)C)ccc1OCc1ccccc1,7.5*,-1,4,-9,5
CCOc1cc(C2C3=C(CCCC3=O)N(CCC(=O)O)C3=C2C(=O)CCC3)ccc1OS(=O)(=O)c1ccc(C)cc1,1,3,-2,-29,4
COc1ccc(NC(=O)Nc2ccc3oc(C)nc3c2)cc1,nt,3,nt,-24,-5
CCOCCn1c(=NC(=O)/C=C/c2ccccc2Cl)sc2cc(NC(C)=O)ccc21,3,0,10,-2,-7
CC1CCc2c(sc3nc(SCC(=O)NCc4ccco4)nc(N)c23)C1 (stereo not drawn),0,0,3,15,92*
COCCNC(=O)c1c(N)n(-c2ccccc2)c2nc3ccccc3nc12,4.9*,2,2,-8,nt
CN(C)C(=O)c1c([N+](=O)[O-])c(C(C)(C)C)nn1C,0,0,4,-3,-4
Nc1nsc2ccccc12,-2,-1,50*,2,19
Nc1ncnc2c1ncn2[C@@H]1O[C@H](CO)[C@@H](O)[C@H]1O,0,2,3,-17,-7
Cc1ccc(-n2nc3c([n+]2[O-])CCc2c-3no[n+]2[O-])cc1,-3,-1,49*,-26,17
Cc1ccccc1NC(=O)CC(O)(C(F)(F)F)C(F)(F)F,-1,0,2,-8,nt
Cc1ccc(NC(=S)N=Nc2c(O)n(C)c3ccc(S(=O)(=O)N4CCOCC4)cc23)cc1C,-2,0,-9,6,-1
Cc1ccc(-n2c(SCC(=O)N(C)C3CCS(=O)(=O)C3)nc3ccccc3c2=O)cc1 (stereo not drawn),nt,0,nt,-23,-12
SMILES,GALR2 ag,S1P4 agonist,GALR2 antag,S1P4 antagonist,S1P3 antag
Cc1cc(/C=N/n2cnnc2)c(C)n1-c1ccc(OCc2ccc(F)cc2)cc1,0,0,7,-21,77*
O=C(O)C1CCC(=O)N1Cc1ccccc1Cl (stereo not drawn),-2,15*,17,-17,8
CCOc1cc(C)c(C(C)C)cc1S(=O)(=O)NCc1ccccn1,-2,-1,-1,-2,118*
COc1cc(/C=N/Nc2ccc(Cl)c(C(=O)O)c2)ccc1OC(=O)c1cccs1,nt,12*,nt,-15,-6
COc1ccc(OC)c(NC(=O)CN(c2ccc(C(C)C)cc2)S(=O)(=O)c2c(C)noc2C)c1,-2,-6,-8,-4,54*
O=c1oc2c(CN3CCOCC3)c(O)ccc2c2c1CCCC2,5.0*,9,-1,-31,-6
CN(C)S(=O)(=O)c1ccc(Cl)c(NC(=O)COC(=O)c2ccc3c(c2)NC(=O)CS3)c1,nt,3,nt,-12,-8
COC(=O)C1=CN(C)C=C(C(=O)OC)C1c1ccccc1Cl,16*,6,-10,-13,-7
